Drawing on PubChem BioAssay AID651650 (Sanford-Burnham Center for Chemical Genomics, 2012), this text covers inhibition for 17 molecules.

For orientation: inhibition means the drop in the measured response relative to a control, in per cent.

Chain of Neuropilin-1 (Homo sapiens) (O14786 whole entry, looked up): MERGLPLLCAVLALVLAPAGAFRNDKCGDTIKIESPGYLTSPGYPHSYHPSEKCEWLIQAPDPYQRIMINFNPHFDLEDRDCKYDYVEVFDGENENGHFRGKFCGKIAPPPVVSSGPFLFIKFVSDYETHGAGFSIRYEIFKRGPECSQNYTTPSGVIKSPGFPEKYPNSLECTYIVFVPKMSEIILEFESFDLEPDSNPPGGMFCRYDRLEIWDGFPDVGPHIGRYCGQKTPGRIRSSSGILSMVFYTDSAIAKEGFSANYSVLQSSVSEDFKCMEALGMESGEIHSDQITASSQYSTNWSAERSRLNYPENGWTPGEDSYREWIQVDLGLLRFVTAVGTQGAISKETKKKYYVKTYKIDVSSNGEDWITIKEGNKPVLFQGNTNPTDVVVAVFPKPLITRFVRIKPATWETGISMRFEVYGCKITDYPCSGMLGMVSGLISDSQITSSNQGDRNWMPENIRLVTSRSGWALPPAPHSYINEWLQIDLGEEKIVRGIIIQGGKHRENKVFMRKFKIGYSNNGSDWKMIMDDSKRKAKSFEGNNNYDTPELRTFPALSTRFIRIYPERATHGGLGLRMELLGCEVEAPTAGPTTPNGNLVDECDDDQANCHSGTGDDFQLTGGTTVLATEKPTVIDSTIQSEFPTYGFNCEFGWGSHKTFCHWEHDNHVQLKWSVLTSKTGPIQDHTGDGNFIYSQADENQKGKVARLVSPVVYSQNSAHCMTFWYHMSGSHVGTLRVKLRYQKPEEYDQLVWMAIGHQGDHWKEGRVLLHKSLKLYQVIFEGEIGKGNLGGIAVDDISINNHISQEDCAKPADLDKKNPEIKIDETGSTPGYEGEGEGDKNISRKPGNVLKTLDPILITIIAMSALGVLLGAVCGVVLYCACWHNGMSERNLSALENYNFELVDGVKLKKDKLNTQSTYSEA

The assay addresses Neuropilin-1 (Homo sapiens) (UniProt O14786). In words: NRP-1 b1b2 CendR peptide binding inhibitors, dose response, biochemical, FP and AlphaScreen panel (AID 651650). The following applies: NRP-1 b1b2 / RPARPAR peptide binding, FP or AlphaScreen; run 1, at 100 µM (top of the series). On the technique in general: Alpha assays give light when donor and acceptor beads are brought close together.
`CCN(CC)C(=O)c1cccc(-c2csc(C(NC(C)=O)c3cccc(OC)c3)n2)c1` (configuration not stated): the inhibition amounted to 18.7%.

Regarding `COc1ccc2c(c1OC)CN1CCc3cc4c(cc3[C@@H]1[C@@H]2O)OCO4`, the inhibition is -3.65%. Then `CC(=O)c1cccc(S(=O)(=O)N2CCC(C(=O)O)(c3ccccc3)CC2)c1`, with 49.1%; and `CC(=O)Nc1ccc2nc3c(=O)n(C)c(=O)n(C)c3nc2c1`, with 84.8%.

Turning to `CC(=O)N1CCSc2ccc(S(=O)(=O)Nc3ccc(C)cc3)cc21`, the inhibition amounted to 47.7%. Then `O=C1CCC/C=C\C[C@@H](CC(=O)N(CCO)Cc2ccccc2)C(=O)N2CCC[C@H]2CO1`, with -2.11%; and `CCCc1c(O)c2ccccc2[nH]c1=O`, with 5.68%; and `O=C(O)C1CCN(C(=O)c2ccc(Cl)cc2)CC1`, with 32%. Then `CC(C)OC(=O)CSc1nnc(-c2ccccn2)n1-c1ccccc1`, with -4.4%; and `COc1ccc(C(C(=O)NC(C)(C)C)N(C(=O)CCC(=O)Nc2cc(C)on2)c2c(C)cccc2C)cc1` (configuration not stated), with 42.7%; and `COc1ccc([C@H]2/C=C\CN(S(C)(=O)=O)[C@@H](C)C(=O)N2Cc2ccc(F)cc2)cc1`, with 28.8%. Then `COc1ccc(NC(=O)CN2CCN(c3c(C)cc(C)cc3C)CC2)cc1`, with 2.2%. On to `CCCc1c(C)nc(N2CCN(c3ccccc3OC)CC2)[nH]c1=O`, for which the inhibition amounted to 37.3%.

With `O=C(Nc1cccc(S(=O)(=O)N2CCCCC2)c1)c1ccc([N+](=O)[O-])o1`, the inhibition is 52.5%. Take `Cc1ccccc1Nc1cc(=O)oc2ccccc12`: the inhibition is 5.19%. Then `CCCN=C1N/C(=C\c2ccco2)C(=O)N1c1ccccc1`, with 3.93%; and `O=C(Cc1ccc(F)cc1)N1CCN=C1SCc1ccc([N+](=O)[O-])cc1`, with 18.7%.
